Six1-Eya2 inh = blocks human Six1 binding to Eya2; Q15475+O00167; AlphaScreen GST-Six1/His-Eya2 binding, biochemical; hits give low values; activity change, % (test concentration not listed); 360,000 tested, 0.56% active; AID 651725; in the data active means activity change below about -65%; inconclusive means mostly about -30% to -63%; further: on the % scale 0 is the no-effect control and ±100 the full control effect
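Homogeneous AlphaScreen proximity assay pairing GST-Six1 with His-tagged Eya2 (added as 5X mix: 250 nM and 500 nM) in 50 mM Tris pH 8.0, 300 mM NaCl, 1 mM TCEP. Glutathione donor and nickel acceptor beads; 1 h, 37 °C, dark.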
G9a block = G9a (human) methyltransferase inhibition | G9a H3K9 monomethylation, AlphaScreen, 2 h | 350,000 tested, 8.8% active | Q96KQ7 | Potency, µM (highest dose often 102 µM), without a hit: at the highest dose activity, negative = inhibition, hits mostly inhibitors; further: potency means the concentration at half of the fitted maximal effect; on the % scale 0 is the no-effect control and ±100 the full control effect; nearly all actives have a fitted effect of over 75% in size
Target sequence (Q96KQ7 913-1193 limits assumed): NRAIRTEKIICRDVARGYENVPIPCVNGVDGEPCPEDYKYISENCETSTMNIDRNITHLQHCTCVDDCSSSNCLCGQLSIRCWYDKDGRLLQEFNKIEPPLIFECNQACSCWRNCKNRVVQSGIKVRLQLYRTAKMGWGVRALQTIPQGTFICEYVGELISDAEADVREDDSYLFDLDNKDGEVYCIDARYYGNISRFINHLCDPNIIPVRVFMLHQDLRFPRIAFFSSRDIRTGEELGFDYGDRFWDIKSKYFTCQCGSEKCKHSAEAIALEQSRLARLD
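Methyltransferase reactions run at room temperature for 2 h (20 nM enzyme, 500 nM biotin-H3K9 peptide, 20 uM SAM) after a 15 min compound preincubation; product detected by AlphaScreen beads and anti-H3K9me1 antibody.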
JMJD2A Tudor = inhibitors of human JMJD2A Tudor domain; O75164; AlphaScreen JMJD2A-Tudor / H3K4me3 peptide binding; Potency, µM (doses to about 114 µM), for the others: at the highest dose activity change, negative = inhibition, actives largely listed as inhibitors; 390,000 tested, 4.4% active; further: potency means the concentration at half of the fitted maximal effect; on the % scale 0 is the no-effect control and ±100 the full control effect; nearly all actives have a fitted effect of over 50% in size
BAZ2B block = blocks human BAZ2B | AlphaScreen BAZ2B-H3K14Ac peptide displacement | AID 504333 | Potency, µM (doses to about 114 µM), for inactives: at the highest dose activity change, negative = inhibition, most hits filed as inhibitors | Q9UIF8 | 360,000 tested, 4.4% active; further: potency means the concentration at half of the fitted maximal effect; on the % scale 0 is the no-effect control and ±100 the full control effect; nearly all actives have a fitted effect of over 60% in size
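Compounds, titrated to a top concentration of 110 uM, were incubated 30 min at room temperature with preformed BAZ2B/acetyl-K14 H3 peptide complex (50 nM each). Proximity signal was measured by AlphaScreen after 20 min with beads.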
CtBP-E1A inh = inhibitors of CtBP/E1A interaction | AlphaScreen GST-E1A/His-CtBP binding, 1536-well; hits give low values | activity change, % (test concentration not listed) | 340,000 tested, 0.49% active | AID 651724; in the data active means activity change below about -65%; inconclusive means mostly about -30% to -63%; further: on the % scale 0 is the no-effect control and ±100 the full control effect
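GST-E1A and His-tagged CtBP (125 nM each as 5X stock) were preincubated with pin-transferred compound for 2 h at 37 °C in the dark, then glutathione donor and nickel acceptor beads were added for 1 h before AlphaScreen reading.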
HP1b chromo inh = HP1-beta chromodomain-methylated histone interaction inhibition; AlphaScreen HP1-beta / biotin-H3K9me3 peptide binding; Potency, µM (highest dose often 114 µM), inactives show top-dose activity change, negative = inhibition, most hits filed as inhibitors; 390,000 tested, 0.56% active; AID 540317; further: potency means the concentration at half of the fitted maximal effect; nearly all actives have a fitted effect of over 70% in size
Target sequence (P83916 whole entry, looked up): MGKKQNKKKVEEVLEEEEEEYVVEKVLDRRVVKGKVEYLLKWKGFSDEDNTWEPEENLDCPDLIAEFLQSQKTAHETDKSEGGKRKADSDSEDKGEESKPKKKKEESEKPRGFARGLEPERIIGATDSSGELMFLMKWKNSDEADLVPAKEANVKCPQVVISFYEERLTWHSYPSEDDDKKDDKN
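AlphaScreen: HP1-beta (50 nM) preformed 30 min with biotin-H3(1-18)K9me3 peptide (50 nM) in PBS pH 7.4, 0.01% Tween-20. Compound added for 30 min at RT, then streptavidin donor/nickel chelate acceptor beads (10 ug/mL) for 30 min.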
* marks the source's active call; other numbers are inactive results; ? = inconclusive; . = no result shown; [ ] = remark or other dose. In the library only some 10% were active in any assay of this set; here they are far more common. Unless noted, the call rests on the fitted dose curve; in most records, active means well fitted inhibition curve with a large enough effect; inconclusive means small, poorly fitted or top-dose-only effect; inactive means no such curve, though single readings can be large or run the other way.

SMILES	Six1-Eya2 inh	G9a block	JMJD2A Tudor	BAZ2B block	CtBP-E1A inh	HP1b chromo inh
O=C(O)CCc1ccc(-c2cccs2)n1CCc1ccccc1	2.1	.	?	28.2µM*	.	34.2%
CCN(CC)C(=O)c1sc2c(c1C)c(=O)n(CCc1ccccc1)c(=O)n2Cc1cccc(Cl)c1	.	1.4%[59 µM]	-10.3%	0.6%	.	47.8%
O=c1[nH]c2cc3c(cc2cc1CN(CCc1ccccc1)Cc1nnnn1C1CCCC1)OCCO3	.	15.8µM*	.	-18.1%	.	.
CC1=CC(c2ccc(Cl)cc2)n2nc(NS(=O)(=O)c3ccc(C)cc3)nc2N1 (stereo not drawn)	-2.3	31.6µM*	-23.9%	-10.5%	1.8	28.0%
Cc1sc2nc(SCC(=O)NCc3ccco3)n(Cc3ccccc3)c(=O)c2c1C	-0.7	50.1µM*	-14.7%	16.6%	0.6	17.2%
COc1ccc(Nc2ncc(C(=O)N3CCN(c4ccc(OC)cc4)CC3)c3ccccc23)cc1	.	17.8µM*	?	-37.8%	.	8.1%
Cc1ccc(CN2CCCNC2=O)cc1	-0.8	-5.8%	-15.3%	?	4.2	2.9%
Cc1ccc(C2C(C(=O)c3cc4ccccc4o3)=C(O)C(=O)N2c2cc(C)on2)cc1 (stereo not drawn)	-8.8	-0.4%[0.0925 µM]	?	?	-1.6	-25.1%[57 µM]
O=c1cc(CO)oc(C(Nc2ccccn2)c2ccc(C(F)(F)F)cc2)c1O (stereo not drawn)	4.0	1.58µM*	-17.1%	-7.3%	-1.4	-16.9%
COc1ccc(CN2CCC(N3CC(C)OC(C)C3)CC2)c(OC)c1 (stereo not drawn)	5.7	8.91µM*	0.794µM*	31.6µM*	-5.1	39.8µM*
COc1ccc(C)cc1NC(=O)/C=C/c1ccc(OC)c(S(=O)(=O)N2CCOCC2)c1	-23.8	?	?	-9.8%	-22.4	1.3%
COc1ccc(C2/C(=C(\O)c3ccc4c(c3)OCCO4)C(=O)C(=O)N2Cc2ccco2)c(OC)c1 (stereo not drawn)	0.0	?	?	?	2.0	-6.9%
CCOC(=O)C1(C)C=C(Nc2ccc(OC)cc2)C(=O)N1c1ccccc1 (stereo not drawn)	.	?	-17.0%	2.5%	.	-1.0%
CCC(=O)Oc1ccc(C(=O)Nc2ccc3c(c2)C(=O)N(C2CCCCC2)C3=O)cc1	1.5	-0.3%[59 µM]	-7.5%	8.1%	3.1	26.9%
CCN(CC(=O)NCc1ccco1)S(=O)(=O)c1ccc(OC)cc1	3.4	23.1%[0.501 µM]	-19.2%	3.3%	-2.7	6.5%
COc1ccc(NC2CCCN(C(=O)CCc3cccc(F)c3)C2)cc1 (stereo not drawn)	-14.8	50.1µM*	?	?	-0.2	-17.2%
CC1(C)CC(=O)C2=C(C1)Nc1cc3c(cc1C2c1ccc2c(c1)OCO2)OCO3 (stereo not drawn)	-6.5	39.8µM*	?	?	-6.0	4.7%
O=C(Nc1ccc2nc3n(c(=O)c2c1)CCCCC3)C(=O)N1CCN(c2ccc(F)cc2)CC1	0.8	-0.4%	20µM*	-19.6%	0.0	?
O=S(=O)(NCC(c1ccco1)N1CCc2ccccc21)c1ccccc1 (stereo not drawn)	-25.7	44.7µM*	?	39.8µM*	-4.8	?
CCCCC(=O)N1CCc2cc(OC)c(OC)cc2C1COc1ccc(C(=O)OCC)cc1 (stereo not drawn)	.	-4.7%[59 µM]	-22.3%	-16.2%	.	21.6%
COc1ccc(C(=O)c2cn(Cc3ccc(C)cc3)c3cc4c(cc3c2=O)OCO4)cc1	.	26.7%[59 µM]	-14.5%	17.6%	.	54.3%
COc1ccccc1CNC(=O)COC(=O)c1cc(C)nc2ccccc12	-0.5	.	-6.2%	.	0.9	20.4%
CC(C)C[C@H]1CN(CCCC[C@@H]2CNC(=O)C(=O)N2CCc2ccccc2)C(=O)C(=O)N1CCc1ccc(O)cc1	?	.	.	.	-29.4	.
COc1cccc(Oc2cc(NN3CCCCC3)c([N+](=O)[O-])cc2[N+](=O)[O-])c1OC	-16.1	39.8µM*	?	8.91µM*	-20.8	-26.6%
C=CCC1Cc2c(cccc2[N+](=O)[O-])C(CC=C)N1 (stereo not drawn)	?	50.1µM*	?	?	?	-2.5%
SMILES	Six1-Eya2 inh	G9a block	JMJD2A Tudor	BAZ2B block	CtBP-E1A inh	HP1b chromo inh
CC(C)(C)c1ccc(Nc2nc(C#N)nc(NC3CCCC3)n2)cc1	.	.	-17.8%	.	.	.
CC(=O)N(CCC(Cc1ccccc1)c1ccco1)Cc1ccco1 (stereo not drawn)	-0.7	?	-35.4%	?	4.0	1.3%
COc1ccc(C2CC3(CC(C)(C)NC(SC)=N3)Oc3cc(O)cc(C)c32)cc1 (stereo not drawn)	-6.4	?	79.4µM*	35.5%	-18.2	18.7%
O=C(C1CC(=O)N(c2ccccc2)C1)N1CCC(c2nc3ccccc3[nH]2)CC1 (stereo not drawn)	4.9	44.7µM*	-14.4%	-2.5%	-1.8	28.4%
CCC(=O)Nc1ccc2c(c1)ncn2-c1ccccc1	-2.3	-16.7%[59 µM]	-0.8%	-2.5%	3.1	26.3%
CSC1=NSC2=NC(=O)/C(=C\c3coc4ccccc4c3=O)C(=N)N12	-27.8	?	3.4%	?	-2.0	41.3%
O=C(CSc1nnc(Cc2cccs2)n1-c1ccc(Cl)cc1)NCc1ccc2c(c1)OCO2	-0.1	50.1µM*	-18.3%	-36.5%	-1.6	41.1%
CC1=CC(C)(C)n2c(O)c(N=N)c3c(C)ccc1c32	-16.8	50.1µM*	44.7µM*	?	-25.0	-16.4%[57 µM]
O=C(CCl)Nc1nc(-c2ccco2)c(-c2ccco2)s1	-25.1	11.2µM*	?	50.1µM*	-17.7	?
Cc1nc(C/C(=N\Nc2ccccc2)c2ccc(O)cc2O)cs1	-9.9	4.47µM*	50.1µM*	50.1µM*	-2.7	?
CCOCCc1nn2c(=O)cc(COC(=O)c3ccccc3NC(=O)c3ccccc3F)nc2s1	.	-3.9%[12.7 µM]	9.3%	0.2%	.	37.1%
COC(=O)C[C@@H]1C=C[C@H](NC(=O)Nc2ccc(F)cc2)[C@@H](CO)O1	9.5	.	.	.	-0.4	.
CCc1ccc(C(=O)c2cn(CC(=O)Nc3ccc4c(c3)OCO4)c3ccc(OC)cc3c2=O)cc1	.	14.1µM*	8.91µM*	79.4µM*	.	-10.1%
O=C(NNc1cc(Br)c(O)c(Br)c1)c1ccccc1	-3.0	5.01µM*	8.91µM*	8.91µM*	-15.2	39.8µM*
CCCn1c(SCC(=O)Nc2cc(S(=O)(=O)N3CCCCC3)ccc2C)n[nH]c1=O	0.9	8.7%[59 µM]	-13.5%	4.5%	4.1	24.8%
CCOC(=O)CCCC(=O)N1CCOCCOCCOCC1	2.1	.	10.5%	15.7%	-0.6	19.1%

Screening data deposited in PubChem BioAssay by National Center for Advancing Translational Sciences (NCATS).
